One may read the inhibition as the change of the read-out against control, counted positive when it falls.

Data on 62 compounds can be found in PubChem BioAssay AID1671202 (University of Kansas High Throughput Screening Laboratory, 2021).

Several values for one entry are separate records, joined by “and”; a condition that tells them apart may be missing. Equal values may be shown once. Out of some 190,000 compounds screened, about 6,900 (3.6%) were called active. The sample holds actives, similar compounds and a random draw of the others, so the mix is not that of the screen. No stated cut-off is given here; in the data, active means inhibition above about 50%; inactive means the rest.

The target of the assay is Huntingtin (Homo sapiens) (UniProt P42858). The assay can be described thus: mutant huntingtin-calmodulin interaction inhibitors – biochemical, AlphaScreen, primary screen (AID 1671202).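 Further: 0% = both proteins with DMSO and 100% = one protein alone.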 Particulars: AlphaScreen His-mHTT/GST-CaM binding, luminescence; at 15 µM, stronger effect = higher value.
Huntingtin (Homo sapiens), sequence (P42858 whole entry, looked up, stated change not applied): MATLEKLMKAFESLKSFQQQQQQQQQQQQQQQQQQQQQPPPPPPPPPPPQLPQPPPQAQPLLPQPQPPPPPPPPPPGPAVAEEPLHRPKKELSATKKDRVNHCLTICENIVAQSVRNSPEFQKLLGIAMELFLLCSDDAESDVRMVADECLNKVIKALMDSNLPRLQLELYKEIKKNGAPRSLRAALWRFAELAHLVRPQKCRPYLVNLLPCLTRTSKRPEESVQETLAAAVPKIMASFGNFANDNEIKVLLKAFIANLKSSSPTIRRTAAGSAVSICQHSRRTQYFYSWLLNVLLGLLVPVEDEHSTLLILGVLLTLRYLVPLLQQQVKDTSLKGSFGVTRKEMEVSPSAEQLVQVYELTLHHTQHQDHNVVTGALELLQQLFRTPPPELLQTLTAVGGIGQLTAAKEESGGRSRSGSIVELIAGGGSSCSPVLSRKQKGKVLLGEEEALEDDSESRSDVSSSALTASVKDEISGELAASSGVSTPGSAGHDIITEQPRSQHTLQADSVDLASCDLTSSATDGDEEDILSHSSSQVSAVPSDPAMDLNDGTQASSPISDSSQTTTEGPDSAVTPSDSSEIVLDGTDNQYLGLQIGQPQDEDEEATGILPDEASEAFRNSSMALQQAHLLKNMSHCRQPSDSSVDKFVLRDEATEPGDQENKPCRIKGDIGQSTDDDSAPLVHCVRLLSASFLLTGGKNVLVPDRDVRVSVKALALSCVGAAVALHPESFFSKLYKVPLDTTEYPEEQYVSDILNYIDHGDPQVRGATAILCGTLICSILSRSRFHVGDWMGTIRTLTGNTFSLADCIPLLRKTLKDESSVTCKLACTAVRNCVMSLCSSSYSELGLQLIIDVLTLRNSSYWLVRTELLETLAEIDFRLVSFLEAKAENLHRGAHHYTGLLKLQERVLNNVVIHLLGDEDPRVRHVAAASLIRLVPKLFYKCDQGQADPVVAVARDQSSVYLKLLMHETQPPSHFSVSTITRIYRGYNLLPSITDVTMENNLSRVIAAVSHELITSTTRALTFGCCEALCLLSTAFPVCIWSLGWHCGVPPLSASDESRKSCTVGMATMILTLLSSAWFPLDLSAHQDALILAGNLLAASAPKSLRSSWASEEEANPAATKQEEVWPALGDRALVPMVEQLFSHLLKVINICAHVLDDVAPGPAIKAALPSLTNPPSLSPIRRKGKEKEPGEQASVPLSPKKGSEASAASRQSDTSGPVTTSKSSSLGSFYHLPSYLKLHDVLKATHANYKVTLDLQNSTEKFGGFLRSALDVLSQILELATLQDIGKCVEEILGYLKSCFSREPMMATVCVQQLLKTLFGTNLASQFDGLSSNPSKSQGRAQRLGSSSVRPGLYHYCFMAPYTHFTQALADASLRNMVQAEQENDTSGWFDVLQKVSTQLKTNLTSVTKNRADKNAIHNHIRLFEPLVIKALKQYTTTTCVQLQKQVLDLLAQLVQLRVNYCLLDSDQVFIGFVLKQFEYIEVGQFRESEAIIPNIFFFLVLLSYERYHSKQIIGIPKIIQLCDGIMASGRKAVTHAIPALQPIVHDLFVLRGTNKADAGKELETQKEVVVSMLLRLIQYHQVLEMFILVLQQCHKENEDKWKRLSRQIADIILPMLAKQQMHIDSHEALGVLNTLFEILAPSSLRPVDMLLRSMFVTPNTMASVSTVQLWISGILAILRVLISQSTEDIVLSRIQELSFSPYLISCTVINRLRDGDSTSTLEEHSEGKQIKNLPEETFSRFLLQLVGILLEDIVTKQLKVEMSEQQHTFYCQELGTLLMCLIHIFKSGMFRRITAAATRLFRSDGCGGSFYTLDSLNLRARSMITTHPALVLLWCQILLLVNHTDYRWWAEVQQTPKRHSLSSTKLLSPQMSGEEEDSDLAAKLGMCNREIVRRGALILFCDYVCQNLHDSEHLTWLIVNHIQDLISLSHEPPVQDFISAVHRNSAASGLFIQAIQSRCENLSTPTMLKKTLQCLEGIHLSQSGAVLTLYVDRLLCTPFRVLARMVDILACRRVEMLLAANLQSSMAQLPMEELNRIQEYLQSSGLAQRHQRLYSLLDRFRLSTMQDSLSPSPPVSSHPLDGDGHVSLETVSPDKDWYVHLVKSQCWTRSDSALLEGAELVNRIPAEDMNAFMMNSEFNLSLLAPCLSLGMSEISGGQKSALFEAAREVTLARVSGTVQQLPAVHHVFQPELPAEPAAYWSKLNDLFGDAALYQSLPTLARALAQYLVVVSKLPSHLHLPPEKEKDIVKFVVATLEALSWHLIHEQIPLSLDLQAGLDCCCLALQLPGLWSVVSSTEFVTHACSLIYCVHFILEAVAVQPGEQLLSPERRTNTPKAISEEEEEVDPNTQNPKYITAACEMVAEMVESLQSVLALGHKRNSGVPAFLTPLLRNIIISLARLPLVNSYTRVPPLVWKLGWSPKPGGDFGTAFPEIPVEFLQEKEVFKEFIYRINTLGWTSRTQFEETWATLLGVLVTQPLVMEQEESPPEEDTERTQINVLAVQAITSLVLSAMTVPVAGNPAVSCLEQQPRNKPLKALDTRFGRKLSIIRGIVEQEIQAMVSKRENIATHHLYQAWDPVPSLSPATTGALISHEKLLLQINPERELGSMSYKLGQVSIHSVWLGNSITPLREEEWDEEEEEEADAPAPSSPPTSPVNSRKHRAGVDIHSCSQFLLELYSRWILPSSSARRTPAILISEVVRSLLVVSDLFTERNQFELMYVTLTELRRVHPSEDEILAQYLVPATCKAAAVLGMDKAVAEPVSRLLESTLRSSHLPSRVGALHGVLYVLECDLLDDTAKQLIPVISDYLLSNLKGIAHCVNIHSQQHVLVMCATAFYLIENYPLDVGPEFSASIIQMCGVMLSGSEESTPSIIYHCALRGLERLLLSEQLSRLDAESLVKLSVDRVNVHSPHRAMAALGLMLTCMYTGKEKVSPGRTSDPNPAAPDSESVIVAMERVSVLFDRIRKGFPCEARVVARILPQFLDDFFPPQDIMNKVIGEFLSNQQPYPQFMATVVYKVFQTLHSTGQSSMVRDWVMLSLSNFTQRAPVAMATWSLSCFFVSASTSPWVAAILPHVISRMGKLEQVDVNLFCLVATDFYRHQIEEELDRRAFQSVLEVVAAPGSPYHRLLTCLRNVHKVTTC
With `O=C(CCCn1cccc1)Nc1nc(-c2ccco2)cs1`, the inhibition was 28.4% (inactive).
For the compound `CC1CCN(CC(O)COC2CC3CCC2(C)C3(C)C)CC1` (configuration not stated), the inhibition is -1.1% (inactive).
Regarding `CC(CC(=O)N1CCN(c2nc3ccccc3n(C)c2=O)CC1)c1ccccc1` (configuration not stated), the inhibition was 3.2% (inactive).
As to `COc1cc(CN2CCN(CCO)CC2)c([N+](=O)[O-])cc1OC`, the inhibition is 1.8% (inactive).
As to `O[C@H]1CN(Cc2cccs2)[C@@H](c2ccc(Cl)cc2)C[C@@H]1n1cc(C2CC2)nn1`, the inhibition is 98.3% (active).
To `CC1CCCN(C(=O)c2ccc(-c3ccsc3)nc2)C1` (configuration not stated) belongs -3.7% (inactive).
In the case of `COc1cccc(C2C3=C(Nc4c2c(=O)n(C)c(=O)n4C)c2ccccc2C3=O)c1OC` (configuration not stated) it was 27% (inactive).
Turning to `O=C(Nc1c2c(nn1-c1ccc(Cl)cc1)CSC2)c1cccc([N+](=O)[O-])c1`, the inhibition was -9% (inactive).
For the compound `CCn1cc2c3c(cccc31)CN(C(=O)Nc1ccc(C)cc1C)CC2`, the inhibition is 26.9% (inactive).
To `Cc1onc(-c2ccccc2)c1C(=O)Nc1ccc(S(N)(=O)=O)cc1` belongs -0.8% (inactive); to `CCCCCCN1CCS(=O)(=O)N(Cc2ccc(C(F)(F)F)cc2)C(C(=O)OC)C1` (configuration not stated), -0.1% (inactive).
Regarding `N#CCOc1ccc2c(=O)c(-c3ccccc3)coc2c1`, the inhibition was -3% (inactive).
For the compound `Cc1ccc(N2C(=O)CSC2c2ccccc2[N+](=O)[O-])cc1Cl` (configuration not stated), the inhibition was 16% (inactive).
In the case of `COc1cc(-c2ccc(O)c(O)c2)cc(=O)c2c(C)oc(C)c12` it was 49% (inactive); in that of `CCOc1cc(CNC(=O)C2CCN(c3nnc4ccccn34)CC2)ccc1OC`, 2.75% (inactive).
As for `CN1CCC2(CC1)N=C(c1ccc3c(c1)OCO3)CC(c1cc(Cl)ccc1O)N2` (configuration not stated), the inhibition was 16% (inactive).
`COc1ccccc1-n1c(C)nc2cc(C(=O)NCc3cccnc3)ccc21`: the inhibition was 0% (inactive).
To `Cc1cc2c(cc1C)NC1(C[C@H]3CCC(=O)N4CC[C@@H](C1)[C@@H]34)C(=NC(C)(C)CC(C)(C)C)N2` (some centres not stated) belongs 96.4% (active).
`COc1cc2c(cc1OC)C(COc1cc(C)cc(C)c1)N(C(=O)CC1CCCCC1)CC2` (configuration not stated): the inhibition is 32% (inactive).
As to `O=C(c1ccsc1)N1CCCC2(C1)Nc1ccccc1NC2=NC1CCCC1` (configuration not stated), the inhibition is 4.96% (inactive).
In the case of `COCCCN1COc2ccc3c(=O)c(Oc4ccc(OC)cc4)coc3c2C1`, the inhibition was -5.5% (inactive) and 3.6% (inactive).
`O=C(CSC1=Nc2ccccc2C2=NC(Cc3ccccc3)C(=O)N12)c1ccc(O)c(O)c1` (configuration not stated): the inhibition is 57% (active).
With `CCCC(=O)N1CCC2(C1)C(=O)Nc1ccccc12` (configuration not stated), the inhibition is 0.5% (inactive).
As to `COCCN1CCC(N2CCCN(C(=O)c3ccc(C)c(F)c3)CC2)C1=O` (configuration not stated), the inhibition was 7.8% (inactive).
In the case of `Cc1cc(S(=O)(=O)NCC2(O)CCOCC2)c(Cl)cc1Cl` it was -11.3% (inactive); in that of `CSc1ccc(C2C=C(c3ccc(Cl)s3)Nc3ncnn32)cc1` (configuration not stated), 21% (inactive).
On to `O=C1C=CC(=NOC(=O)/C=C/c2ccccc2)C=C1`, for which the inhibition is 100% (active).
`CN(C)c1ccc(C(=O)NC2CCN(c3ccccc3)C2=O)cc1` (configuration not stated): the inhibition is -3.2% (inactive).
With `Cn1nccc1C(=O)N1CCCC(c2n[nH]c(C3CC3)n2)C1` (configuration not stated), the inhibition was 5.54% (inactive).
As for `O=C(C1CC1)N1N=C(c2ccc(Br)cc2)CC1(O)C(F)(F)F` (configuration not stated), the inhibition is -4% (inactive).
For `CCOc1cc(C=C2C(=O)OC(C)(c3ccccc3)OC2=O)ccc1O` (configuration not stated), the inhibition was 7% (inactive).
With `O=C1C(Nc2cccc(Cl)c2)=C(N2CCOCC2)C(=O)c2ccccc21`, the inhibition was 59% (active).
Consider `Cc1ccc(S(=O)(=O)CCC(=O)Nc2c(F)cccc2F)cc1`, for which the inhibition was 0% (inactive).
To `CCNc1nc(NCC)n2c(SCC(=O)c3ccc(C(C)(C)C)cc3)nnc2n1` belongs -3% (inactive); to `COc1ccc(-c2cc3nc4c(c(=O)n3[nH]2)CN(C(=O)c2ccccc2Cl)CC4)cc1`, 62.5% (active).
`CCOc1ccc(/C=C2\CS/C(=C\c3ccc(OCC)cc3)C2=O)cc1`: the inhibition was 28% (inactive).
In the case of `CCC(CC)C(=O)Nc1ccc(Br)cc1F` it was -9.3% (inactive); in that of `COc1cc(CNc2cc(C)cc(C)c2)c([N+](=O)[O-])cc1OC`, 75% (active); in that of `CCOc1ccc(CC(=O)N2CC3CC2CC3NC(=O)c2ccccc2)cc1` (configuration not stated), 5.36% (inactive).
For `O=C1/C(=C/c2ccc([N+](=O)[O-])cc2)C=C(c2ccccc2)N1c1cccc([N+](=O)[O-])c1`, the inhibition is 28% (inactive).
For the compound `O=C1NC(=O)/C(=C\c2ccc(-c3cccc(Cl)c3)o2)S1`, the inhibition was 58% (active).
To `Cc1ccc(CN2CCc3nc(N4CCCC4)ncc3C2)cc1` belongs 12.2% (inactive); to `O=C(C1COc2ccccc2O1)N1CCc2c(nc3cc(-c4ccccc4)[nH]n3c2=O)C1` (configuration not stated), 76.2% (active); to `O=C(COc1ccc(Br)cc1)Nc1ccccc1C(F)(F)F`, -57% (inactive).
Take `CC(=O)c1ccc(OCC(O)CN2CCN(c3ccccc3)CC2)cc1` (configuration not stated): the inhibition was 9.71% (inactive).
As for `CCCCCCN1C[C@H](O)[C@@H](n2cc(C3CC3)nn2)C[C@@H]1c1ccc(Cl)cc1`, the inhibition was 72.7% (active).
In the case of `O=C(CC1CCCCC1)N1CCCC(COc2ccc(C(=O)N3CCCCC3)cc2)C1` (configuration not stated) it was 13.4% (inactive); in that of `O=C(c1ccccc1)c1cc(S(=O)(=O)C(F)(F)F)ccc1[N+](=O)[O-]`, 34% (inactive); in that of `CCCc1cc(C2CCCN2Cc2cn[nH]c2-c2cccc(OC)c2)no1` (configuration not stated), -7.21% (inactive).
In the case of `CCCCN(CC)C(=O)c1cc(Cl)ccc1OC` it was -8.5% (inactive); in that of `COc1ccccc1NC(=O)Cn1nnc(-c2ccccc2F)n1`, -2.8% (inactive); in that of `O=C(Nc1ccccc1F)C1CC(=O)N(CCc2c[nH]c3ccc(F)cc23)C1` (configuration not stated), 9.18% (inactive).
Turning to `Cc1ccc(C)c(N=c2oc3ccccc3cc2C(=O)Nc2nccs2)c1`, the inhibition is -4% (inactive).
Take `Cc1nnc(NC(=O)CSc2nc(C(C)C)ccc2C#N)s1`: the inhibition is -5% (inactive).
Turning to `CC1=C(C#N)C(=O)NC(=O)/C1=C\c1ccc(-c2cccc(Cl)c2)o1`, the inhibition is 37% (inactive).
As for `COc1ccc(CN2CCN(Cc3cc(OC)c(OC)c(OC)c3)CC2)cc1`, the inhibition was 2.6% (inactive).
As to `COc1ccc(C2CC(C(F)(F)F)n3ncc(C(=O)NC45CC6CC(CC(C6)C4)C5)c3N2)cc1` (configuration not stated), the inhibition was 6% (inactive).
On to `COc1ccc(OC)c(NC(=O)NS(=O)(=O)c2ccc(C)cc2)c1`, for which the inhibition is 14.2% (inactive).
On to `CCC(C(=O)NCC(C)(O)CCSC)c1ccccc1` (configuration not stated), for which the inhibition was -4.2% (inactive).
Take `COc1ccc(Cl)cc1C(=O)N1CCN(c2ccc3nnc(-c4ccco4)n3n2)CC1`: the inhibition is 72% (active).
Consider `O=C(c1ccco1)N1CCN(c2ncnc3sc(-c4ccccc4)cc23)CC1`, for which the inhibition was 54.6% (active).
In the case of `COc1cc2c(cc1OC)C(COc1ccc(F)cc1)N(C(=O)c1ccccc1F)CC2` (configuration not stated) it was 67% (active).
